20 molecules from PubChem BioAssay (NCATS) can be followed below.

Inconclusive results are not listed. Unmarked numbers belong to inactive results. Calls of active or inactive are those of the source. The call rests on the fitted dose curve; in most records, active means well fitted cell-killing curve with a large enough effect; inconclusive means small, poorly fitted or top-dose-only effect, or effect the other way; inactive means no such curve, though single readings can be large or run the other way.

Assay [1] can be described thus: Quantitative High-Throughput drug screen in 47 multiple myeloma cell lines against the NCATS MIPE library collection: OPM1_PLB cell viability assay (AID 1918989). Further: nearly all actives have a fitted effect of over 40% in size. In short, it runs like this:
(§1)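 Readout: median RLU from CellTiter-Glo after 5 min at room temperature. Preceding step was 48 h drug treatment of 500 cells/well at 37 °C, 5% CO2, with DMSO-only and media-only control wells.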

Assay [2] can be described thus: Quantitative High-Throughput drug screen in 47 multiple myeloma cell lines against the NCATS MIPE library collection: U266_ATCC cell viability assay (AID 1919864). Further: nearly all actives have a fitted effect of over 35% in size. The procedure, abridged:
as §1

Assay [3] can be described thus: Quantitative High-Throughput drug screen in 47 multiple myeloma cell lines against the NCATS MIPE library collection: XG6_PLB cell viability assay (AID 1919865). Further: nearly all actives have a fitted effect of over 40% in size. The procedure, abridged:
as §1

Assay [4] can be described thus: Quantitative High-Throughput drug screen in 47 multiple myeloma cell lines against the NCATS MIPE library collection: XG1_PLB cell viability assay (AID 1919866). Further: nearly all actives have a fitted effect of over 35% in size. In short, it runs like this: as §1
A short description of assay [5]: Quantitative High-Throughput drug screen in 47 multiple myeloma cell lines against the NCATS MIPE library collection: VP6_DJ cell viability assay (AID 1919867). Further: nearly all actives have a fitted effect of over 40% in size. The procedure, abridged: as §1
A short description of assay [6]: Quantitative High-Throughput drug screen in 47 multiple myeloma cell lines against the NCATS MIPE library collection: PE2_PLB cell viability assay (AID 1919869). Further: nearly all actives have a fitted effect of over 35% in size. The procedure, abridged:
as §1

Assay [7] is described as follows: Quantitative High-Throughput drug screen in 47 multiple myeloma cell lines against the NCATS MIPE library collection: PCM6_Riken cell viability assay (AID 1919870). Further: nearly all actives have a fitted effect of over 30% in size. In short, it runs like this: as §1
The nature of assay [8]: Quantitative High-Throughput drug screen in 47 multiple myeloma cell lines against the NCATS MIPE library collection: RPMI8226_ATCC cell viability assay (AID 1919871). Further: nearly all actives have a fitted effect of over 30% in size. The procedure, abridged: as §1
Assay [9] is described as follows: Quantitative High-Throughput drug screen in 47 multiple myeloma cell lines against the NCATS MIPE library collection: SKMM1_PLB cell viability assay (AID 1919863). Further: nearly all actives have a fitted effect of over 35% in size. To be noted: SKMM1 myeloma viability, CellTiter-Glo ATP, 48 h; viability: stronger effect = lower value. The procedure, abridged:
as §1
For orientation: In ATP-based viability assays light output follows the ATP content of the culture.

Assay [10] is described as follows: Quantitative High-Throughput drug screen in 47 multiple myeloma cell lines against the NCATS MIPE library collection: UTMC2_PLB cell viability assay (AID 1919868). Further: nearly all actives have a fitted effect of over 55% in size. The following applies: CellTiter-Glo ATP luminescence, 48 h; viability (% of DMSO control): at 45.8 µM (top of the series). The procedure, abridged: as §1
Assay [11] in a line: Quantitative High-Throughput drug screen in 47 multiple myeloma cell lines against the NCATS MIPE library collection: KMS28BM_JCRB cell viability assay (AID 1919874). Further: nearly all actives have a fitted effect of over 35% in size. In short, it runs like this: as §1
Assay [12] in a line: Quantitative High-Throughput drug screen in 47 multiple myeloma cell lines against the NCATS MIPE library collection: OPM2_DSMZ cell viability assay (AID 1919872). Further: nearly all actives have a fitted effect of over 30% in size. The procedure, abridged:
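Myeloma cell lines, 500 cells per well, exposed to MIPE 4.0 library compounds for 48 h at 37C, 5% CO2. Viability from ATP by CellTiter-Glo luminescence; normalised to DMSO (100%) and media-only (0%) wells.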

The nature of assay [13]: Quantitative High-Throughput drug screen in 47 multiple myeloma cell lines against the NCATS MIPE library collection: KMS11_JCRBsus cell viability assay (AID 1919873). Further: nearly all actives have a fitted effect of over 50% in size. The procedure, abridged:
as §1
Potency means the concentration at half of the fitted maximal effect.

`CN(C)c1ccc(Nc2nc(N)n(C(=O)c3c(F)cccc3F)n2)cc1`: the Potency is 5.26 µM (active) in assay [1]; 18.7 µM (active) in assay [2]; 3.72 µM (active) in assay [3]; 0.935 µM (active) in assay [4]; 16.6 µM (active) in assay [5]; 5.9 µM (active) in assay [6]. For the same molecule, the Potency in assay [7] was 13.2 µM (active). Also, in [8], the Potency entry was “inactive”.
Take `COc1ccc2c3n(c(=NC(=O)c4cccnc4)nc2c1OC)CCN3`: the Potency is 16.6 µM (active) in assay [1]; 0.148 µM (active) in assay [9]; 1.48 µM (active) in assay [4]; 1.48 µM (active) in [5]; 3.32 µM (active) in assay [10]; 11.8 µM (active) in assay [6].
For `O=C(Nc1ccc(F)c(C(F)(F)F)c1)Nc1nnc(-c2ccncc2)s1`, the Potency in assay [1] was 13.2 µM (active); in assay [9], 8.33 µM (active); in assay [5] it was 4.18 µM (active); in [7], 1.87 µM (active).
For `CC(=O)Oc1ccccc1C(=O)O`, the Potency result in assay [1] and in assay [8] was “inactive” throughout. In addition, the viability (commonly a read-out of living cells in per cent, often relative to untreated cells) in assay [9] is 129%. The Potency in assay [2] was 7.43 µM (active); in assay [4] it was 5.26 µM (active); in assay [11], 9.35 µM (active).
As for `COc1c(Cl)cc2c([nH]c3cnccc32)c1NC(=O)c1cccnc1C`, the Potency in assay [1] is 2.96 µM (active); in [9], 6.62 µM (active); in assay [4], 0.372 µM (active); in [6], 3.32 µM (active); in [11] it was 26.4 µM (active). In addition, the Potency entry in assay [8] and in assay [12] was “inactive” each time.
Take `Cc1cc(Nc2nc(N[C@@H](C)c3ncc(F)cn3)ncc2Cl)n[nH]1`: the Potency in assay [1] is 18.7 µM (active); in assay [2], 9.35 µM (active); in assay [3], 2.96 µM (active); in [4], 2.64 µM (active); in assay [5] it was 6.62 µM (active); in assay [10], 6.62 µM (active). Also, the Potency in assay [6] was 10.5 µM (active); in assay [7], 6.62 µM (active); in [8], 11.8 µM (active).
For `O=C(c1cc(Cc2n[nH]c(=O)c3ccccc23)ccc1F)N1CCN(C(=O)C2CC2)CC1`, the Potency result in [1], in [8], in assay [12] and in [11] was “inactive” in each case. The viability in assay [9] was 93.3%. For the same molecule, the Potency in assay [10] is 10.5 µM (active); in [6], 18.7 µM (active); in [7], 11.8 µM (active).
`CCn1cc(C(=O)O)c(=O)c2cc(F)c(N3CCNC(C)C3)c(F)c21` (stereo not given): the Potency in [1] is 11.8 µM (active). Besides, the viability in assay [9] was 140%. Also, the Potency entry in [3], in [4], in assay [5], in assay [6], in [7] and in assay [8] was “inactive” in each case. The Potency result in assay [11] was “inactive”.
On to `COc1ccccc1[C@H](c1cccc2ccccc12)[C@@](C)(C#N)C(=O)N1CCC(c2cccc(C(F)(F)F)c2)CC1`, for which the Potency was 5.9 µM (active) in assay [1]; 5.9 µM (active) in assay [9]; 4.69 µM (active) in assay [3]; 3.32 µM (active) in [4]; 5.26 µM (active) in assay [5]; 5.26 µM (active) in [10]. In addition, the Potency in assay [6] is 5.9 µM (active); in [7], 5.9 µM (active); in assay [13] it was 1.05 µM (active); in assay [11], 4.18 µM (active).
For the molecule `CC[C@H](Nc1ncnc2nc[nH]c12)c1nc2cccc(F)c2c(=O)n1-c1ccccc1`, the Potency in [1] is 14.8 µM (active); in assay [9], 16.6 µM (active); in assay [10] it was 5.9 µM (active).
Turning to `NC(=O)C1CCCc2c1[nH]c1ccc(Cl)cc21` (stereo not given), the Potency in assay [1] was 4.69 µM (active); in [3], 20.9 µM (active); in assay [4] it was 16.6 µM (active); in [5], 3.32 µM (active); in assay [6] it was 16.6 µM (active); in assay [7], 16.6 µM (active). Moreover, the viability in [9] was 110%. In addition, the Potency entry in [8], in [12] and in assay [13] was “inactive” throughout.
`Nc1cccc(S(=O)(=O)N2CCCN(S(=O)(=O)c3ccc4c(c3)OCCO4)CC2)c1`: the Potency entry in assay [1] and in assay [11] was “inactive” in each case. Besides, the viability in assay [9] was 103%. Besides, the results for the Potency in assay [4] and in assay [5] were 7.43 µM (active) and 8.33 µM (active), respectively.
Consider `CCOc1cc(C=C2C(=O)N(c3ccccc3)N=C2C)cc(Cl)c1OCC(=O)OC`, for which, in assay [1], the Potency was 23.5 µM (active). In addition, the viability in [9] was 106%. Further, the Potency entry in assay [8], in [12] and in [11] was “inactive” in each case.
For `CN(C)C(=O)c1ccc(S(=O)(=O)c2ccc(NC(=O)[C@@](C)(O)C(F)(F)F)c(Cl)c2)cc1`, the Potency result in [1], in assay [2], in [8], in [12] and in [11] was “inactive” in each case. For the same molecule, the viability in [9] was 99.9%. Further, the Potency in assay [4] was 3.32 µM (active).
Consider `CC(C)OC(=O)C1=CN(C(=O)c2ccc(F)c(F)c2)CC(C)(C)c2c1[nH]c1ccccc21`, for which the Potency entry in assay [1], in assay [3], in [4], in [10], in [6] and in [7] was “inactive” throughout. In addition, the Potency entry in assay [8] and in assay [12] was “inactive” throughout. Further, the viability in assay [9] is 104%. The Potency in assay [5] is 1.87 µM (active).
Consider `Cc1cc2c(C(C)C)c(O)c(O)c(C=O)c2c(O)c1-c1c(C)cc2c(C(C)C)c(O)c(O)c(C=O)c2c1O`, for which the Potency in assay [1] is 10.5 µM (active); in assay [9], 29.6 µM (active); in assay [4], 8.33 µM (active); in [5], 5.9 µM (active); in assay [10], 5.9 µM (active); in [6], 5.9 µM (active). Moreover, the Potency in assay [8] was 20.9 µM (active); in [12], 18.7 µM (active); in [13] it was 5.9 µM (active); in assay [11], 10.5 µM (active).
For the molecule `O=C1[C@H](Cc2ccc(O)cc2)N2C(=O)CCN(C(=O)NCc3ccccc3)[C@H]2CN1Cc1cccc2ccccc12`, the Potency was 8.33 µM (active) in [1]; 6.62 µM (active) in assay [9]; 4.18 µM (active) in assay [3]; 9.35 µM (active) in assay [4]; 4.69 µM (active) in assay [6]; 1.66 µM (active) in [13].
For `COc1ccc(-c2c(-c3ccc(O)cc3O)n[nH]c2C)cc1`, the Potency in assay [1] is 30.3 µM (active); in [5], 34 µM (active). For the same molecule, the viability in assay [9] is 137%. For the same molecule, the Potency entry in assay [2] and in assay [8] was “inactive” throughout.
With `N#CC[C@H](C1CCCC1)n1cc(-c2ncnc3[nH]ccc23)cn1`, the Potency in assay [1] is 6.62 µM (active); in assay [9] it was 6.62 µM (active); in assay [2], 18.7 µM (active); in assay [10], 9.35 µM (active); in [13], 20.9 µM (active); in assay [11] it was 20.9 µM (active). Further, the Potency entry in assay [8] and in [12] was “inactive” throughout.
Take `CCCc1nc2c(C)cc(-c3nc4ccccc4n3C)cc2n1Cc1ccc(-c2ccccc2C(=O)O)cc1`: the Potency entry in assay [1], in assay [8], in assay [12], in assay [13] and in [11] was “inactive” throughout. Besides, the viability in assay [9] is 142%. In addition, the Potency in assay [4] is 20.9 µM (active); in assay [5], 16.6 µM (active); in [6] it was 11.8 µM (active).
